Compound activity: PubChem BioAssay, several laboratories
Sampled rows, rich in hits. Any-hit rate of the full collection: about 1.6%.
GRK2 inh – inhibitors of human GRK2 displacing RNA aptamer | inhibition of aptamer binding, % at 10 µM | AID 488847 | P25098 | 330,000 compounds, 0.59% hits | bead flow cytometry, FAM-aptamer displacement from GRK2;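 active means inhibition of aptamer binding above 40%, roughly 3 SD of noise, on plates passing a quality check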;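 further: median bead fluorescence of bound FAM aptamer so fluorescent compounds give negative values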
Target sequence (P25098 whole entry, looked up): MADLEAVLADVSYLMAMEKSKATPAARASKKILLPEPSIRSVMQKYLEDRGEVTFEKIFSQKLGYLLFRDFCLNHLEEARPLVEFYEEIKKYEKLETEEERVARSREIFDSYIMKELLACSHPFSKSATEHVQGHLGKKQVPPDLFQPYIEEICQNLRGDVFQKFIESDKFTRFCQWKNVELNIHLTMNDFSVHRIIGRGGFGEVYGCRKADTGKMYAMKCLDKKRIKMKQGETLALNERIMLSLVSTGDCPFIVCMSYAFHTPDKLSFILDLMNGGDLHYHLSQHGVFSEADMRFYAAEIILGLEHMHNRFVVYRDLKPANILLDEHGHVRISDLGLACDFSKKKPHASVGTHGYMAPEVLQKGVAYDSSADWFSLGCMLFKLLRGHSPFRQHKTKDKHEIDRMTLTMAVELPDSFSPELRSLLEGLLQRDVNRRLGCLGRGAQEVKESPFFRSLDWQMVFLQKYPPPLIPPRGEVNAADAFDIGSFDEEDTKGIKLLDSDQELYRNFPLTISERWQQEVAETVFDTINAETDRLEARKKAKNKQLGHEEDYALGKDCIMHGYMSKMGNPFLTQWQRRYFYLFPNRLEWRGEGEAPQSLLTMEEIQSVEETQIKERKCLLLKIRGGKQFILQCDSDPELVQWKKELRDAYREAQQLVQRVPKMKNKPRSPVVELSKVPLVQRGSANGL
ATG4B inh – ATG4B (human) cysteine protease inhibition. inhibition, % at 8.33 µM. ATG4B cleavage of LC3-PLA2, NBD-HPC fluorescence, 1 h. AID 504462. 340,000 compounds, 0.51% hits. Q9Y4P1; in the data active means inhibition above about 40%
Efflux pump inh – inhibitors of Candida antifungal efflux pumps expressed in yeast | AID 485275 | 330,000 compounds, 0.44% hits | inhibition, % at 10 µM | S. cerevisiae Candida pump triplex, Nile Red efflux;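 active means plate passing quality check with inhibition over a set limit, or well fluorescence over plate mean plus 4 SD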;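 further: Nile Red retained in pooled yeast measured as flow cytometry median fluorescence; 0% = buffer negative control and 100% = Enniatin B positive control; higher means more Nile Red kept so more efflux inhibition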
Yeast superoxide – yeast age-related superoxide inhibition as caloric restriction mimetic; S. cerevisiae aged cells, superoxide DHE fluorescence; stronger effect = lower value; superoxide response (% of plate mean), % at 10 µM; 330,000 compounds, 0.18% hits;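 active means superoxide response under a set limit, about three screen SD below normal, cut at about 65% in these data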;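 further: yeast aged for seven days with compound at 30 °C before DHE staining; 100% = average MFI of all compound-treated wells on the plate with controls excluded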
Yeast cmpd fluor – compound fluorescence in yeast efflux pump counter-screen; shares compounds with Efflux pump inh; S. cerevisiae AD/pABC3, flow cytometry; fluorescence ratio to DMSO, % at 10 µM; 1,700 compounds, 4% hits; AID 588517;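 active means fluorescence ratio to DMSO above its plate's cutoff, the plate mean ratio plus 5 SD, cut at about 210% in these data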;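 further: unstained yeast with no Nile Red so the signal is compound autofluorescence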
CaMdr1 efflux inh – blocks the Candida albicans Mdr1 efflux pump in yeast | shares compounds with Efflux pump inh | S. cerevisiae AD/CaMDR1, Nile Red efflux, flow cytometry | inhibition, % at 10 µM | 1,700 compounds, 1% hits | AID 588518; in the data active means inhibition above about 26%;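 further: 0% = DMSO vehicle and 100% = reference inhibitor; higher means more Nile Red retained so more efflux inhibition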
CaCdr2 efflux inh – inhibitors of Candida albicans Cdr2 efflux pump; shares compounds with Efflux pump inh; 1,700 compounds, 4% hits; S. cerevisiae AD/CaCDR2, Nile Red retention, flow cytometry; Nile Red retention ratio vs DMSO, % at 10 µM; AID 588520; in the data active means Nile Red retention ratio vs DMSO above about 190%;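 further: higher ratio means more blocking of Cdr2 efflux of the dye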
Cdr1 pump inh – inhibitors of Candida albicans Cdr1 efflux pump; shares compounds with Efflux pump inh; S. cerevisiae AD/CaCDR1, Nile Red efflux, flow cytometry; inhibition, % at 10 µM; 1,700 compounds, 1% hits; AID 588522;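 active means inhibition above the screen-wide mean plus twice its standard deviation, cut at about 32% in these data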
The depositor's hits bear a star; nt = no result given.

SMILES	GRK2 inh	ATG4B inh	Efflux pump inh	Yeast superoxide	Yeast cmpd fluor	CaMdr1 efflux inh	CaCdr2 efflux inh	Cdr1 pump inh
Cc1cccc(C)c1NC(=O)C1CC2CCC1C2 (configuration not stated)	0.0	4.5	0.8*	97.7	113.1	0.3	120.5	0.1
Cn1cc(CCNC(=O)C2CCC(=O)N(CCc3ccc(Cl)cc3)C2)cn1 (configuration not stated)	0.0	19.8	0.0	104.2	nt	nt	nt	nt
CCn1cc(C(=O)O)c(=O)c2cnc(N3CCN(C(=S)NC(=O)c4ccccc4)CC3)nc21	3.0	21.1	0.8*	106.3	93.4	-0.1	97.7	-0.1
O=C(NCc1ccc2c(c1)OCO2)C(=O)NCC1OCCN1S(=O)(=O)c1ccc(Cl)cc1 (configuration not stated)	3.0	-0.6	0.1	119.8	nt	nt	nt	nt
Cc1cc(Cl)ccc1NC(=O)CSc1nnc(Cc2cccs2)n1Cc1ccco1	0.0	-14.4	0.2	101.3	93.5	-0.1	107.2	0.0
Cc1cc(/C=C2\Sc3ccccc3N2C)cc(C)[n+]1CC1CCCO1 (configuration not stated)	nt	1.9	nt	nt	nt	nt	nt	nt
O=[N+]([O-])c1ccc(COc2ccc(-c3[nH]ncc3-c3ccc(Cl)cc3)c(O)c2)cc1	3.0	33.1	17.7*	111.4	108.6	0.1	111.6	0.0
CCCCOc1ccc(Cl)cc1CSc1n[nH]c(C)n1	0.0	-1.8	-0.4	107.7	nt	nt	nt	nt
CCN(CC)c1ccc(S(=O)(=O)N2CCCCC2)cc1NC(=O)CN1C(=O)NC2(CCCC2)C1=O	1.0	-1.9	0.2	101.6	nt	nt	nt	nt
COc1ccc(C)c2sc(NNC(=O)COc3ccccc3)nc12	0.0	nt	-0.2	103.9	nt	nt	nt	nt
O=C1OC(c2ccco2)=N/C1=C\c1ccc(-c2cccc(C(F)(F)F)c2)o1	8.0	17.1	1.2*	125.1	93.3	0.1	112.4	0.1
Cc1ccc(S(=O)(=O)Cn2nnnc2C(CC(C)C)N2CCN(c3ccccc3)CC2)cc1 (configuration not stated)	1.0	-1.9	0.9*	101.7	107.2	-0.1	107.2	0.0
COC(=O)c1ccc(N)c(N=CC2=C(O)CC(C)(C)CC2=O)c1	1.0	-5.0	1.7*	99.9	94.8	-0.3	105.1	-0.1
O=C1CC(c2ccsc2)Sc2ccccc2N1 (configuration not stated)	2.0	-8.9	-0.2	91.4	88.8	0.0	100.1	0.0
O=C(Nc1ccc2cn[nH]c2c1)c1c(Cl)cccc1Cl	2.0	-10.6	0.1	99.6	nt	nt	nt	nt
Cc1cc(C)cc(NC(=O)C(OC(=O)c2cc[n+]([O-])cc2)c2ccccc2)c1 (configuration not stated)	0.0	-24.5	-0.3	90.4	nt	nt	nt	nt
CCC(Sc1nncn1C)C(=O)Nc1ccccc1OC (configuration not stated)	9.0	-6.6	0.5*	100.9	106.2	-0.2	95.6	0.5
COc1ccc(NC(=O)N(C)C[C@H]2Oc3c(NC(=O)Nc4ccccc4)cccc3C(=O)N([C@H](C)CO)C[C@@H]2C)cc1	1.0	-9.7	-0.4	97.2	nt	nt	nt	nt
COCCCn1c(=S)[nH]c2ccc(N3CCOCC3)cc2c1=O	3.0	-6.9	1.4*	101.9	119.6	0.3	116.6	0.1
Cc1ccc(Cc2cnc(N3C(=N)SC(C)C3=O)s2)cc1 (configuration not stated)	1.0	2.4	-0.2	103.3	nt	nt	nt	nt
c1cc2ccc3ccc(CN4CCOCC4)c4ccc(c1)c2c34	1.0	-13.6	1.1*	95.4	105.8	0.0	100.7	0.1
COc1ccc(CNC(=O)C(=O)NCC2OCCN2S(=O)(=O)c2ccc(OC)c(OC)c2)cc1 (configuration not stated)	0.0	0.4	0.0	100.7	101.4	0.0	93.5	0.1
Cc1ccc(C(c2nnnn2C2CCCC2)N2c3ccccc3CC2C)cc1 (configuration not stated)	2.0	7.8	0.5	113.4	nt	nt	nt	nt
O=C(O)/C=C/c1cn(-c2ccccc2)nc1-c1ccc(-c2ccc([N+](=O)[O-])cc2)o1	0.0	-0.8	0.9*	108.8	128.8	0.2	120.5	0.2
O=C(Nc1ccc(Oc2nnc(-c3ccccc3)c3ccccc23)cc1)c1ccccc1	0.0	3.0	-0.1	97.7	nt	nt	nt	nt
SMILES	GRK2 inh	ATG4B inh	Efflux pump inh	Yeast superoxide	Yeast cmpd fluor	CaMdr1 efflux inh	CaCdr2 efflux inh	Cdr1 pump inh
CC(C)Oc1ccc(NC(=O)CCC(=O)O)cc1	1.0	0.9	0.0	100.4	nt	nt	nt	nt
O=C1C(Cl)=C(Nc2ccc3cn[nH]c3c2)C(=O)c2ccccc21	1.0	-15.0	0.7*	142.6	97.0	-0.2	135.3	-0.4
Cc1cccc(NS(=O)(=O)c2ccc(C3CCCCC3)cc2)n1	1.0	5.0	8.2*	127.6	99.0	-0.1	102.9	0.0
Cc1ccc(C)c(N2CCN(C(=O)CCCOc3cc(=O)n(C)c4ccccc34)CC2)c1	0.0	-28.8	0.1	108.7	nt	nt	nt	nt
C/C(=N\Nc1ncnc2sc(C)c(C)c12)c1ccccn1	0.0	0.9	30.1*	35.8*	79.8	-0.2	134.9	4.7
Cc1c(OC(C)C(=O)NCc2ccccn2)ccc2c3c(c(=O)oc12)CCCC3 (configuration not stated)	4.0	-5.8	1.8*	109.4	101.4	-0.1	79.0	0.0
O=C(Oc1ccc(C(=S)N2CCCCC2)cc1)c1ccccc1F	9.0	30.4	0.0	93.2	nt	nt	nt	nt
COc1cc(N)c(Br)cc1C(=O)O	0.0	-0.2	0.7*	103.0	91.9	-0.2	93.2	-0.1
COc1cc(-c2cc(C(=O)Nc3ccc(O)cc3)c3ccccc3n2)cc(OC)c1OC	13.0	-6.4	0.3	105.1	102.2	-0.3	98.1	0.0
O=C(c1cc(-c2ccc(Br)cc2)on1)N1CCc2ccccc2C1	5.0	-2.2	-0.2	109.2	nt	nt	nt	nt
COc1ccccc1C(=O)Nc1ccc(N2CCCCC2)cc1	0.0	1.8	0.0	110.7	nt	nt	nt	nt
Cc1ccnc(SC2CC(=O)N(c3ccc(Br)cc3)C2=O)n1 (configuration not stated)	1.0	-4.1	1.1*	102.6	83.3	0.0	82.7	-0.1
CCOc1ccc(/C=C/C2=Cc3c(sc(NC(=O)CSc4n[nH]c(N)n4)c3C#N)C(C)(C)C2)cc1	0.0	2.5	-0.2	110.8	nt	nt	nt	nt
Cc1ccc(-c2ccc(/C=N\NC(=O)c3cc4c(ccc5ccccc54)o3)o2)cc1[N+](=O)[O-]	0.0	3.1	0.1	96.7	nt	nt	nt	nt
COc1ccc(/C=C(\C#N)C(=O)NCCc2ccccc2)cc1OCc1ccccc1	0.0	-2.2	0.2	99.8	nt	nt	nt	nt
C[C@H](CO)N1C[C@H](C)[C@@H](CN(C)S(=O)(=O)c2ccccc2)Oc2c(NC(=O)Nc3ccccc3)cccc2C1=O	3.0	nt	0.7	94.0	100.2	-0.1	105.7	-0.1
CCOC(=O)c1c(C)[nH]c(C)c1S(=O)(=O)NCc1ccccc1C	1.0	-0.9	0.4*	107.1	105.0	-0.1	105.7	0.1
NC(=O)c1ccc(-c2nnn(CC(=O)Nc3cccc(S(=O)(=O)N4CCCC4)c3)n2)cc1	1.0	3.7	0.0	103.9	nt	nt	nt	nt
